VP16 counter – VP16 counterscreen qHTS for inhibitors of ROR gamma transcriptional activity | Drosophila S2 Gal4-VP16 UAS-luciferase, luminescence, 20 h | Potency, µM (doses to about 53.6 µM), hits mostly inhibitors | actives 3.5% (n = 310,000);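 further: Gal4-VP16 expression switched on by copper sulfate through the metallothionein promoter; nearly all actives have a fitted effect of over 50% in size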
B2AR arrestin – qHTS assay of beta-arrestin-biased ligands of beta2-adrenergic receptor; actives 0.02% (n = 330,000); beta-arrestin recruitment to beta2AR, cell-based reporter; Beta-2 adrenergic receptor (Homo sapiens), P07550; AID 492947, 2010; Potency, µM (series often up to 46.1 µM), most hits filed as activators; further: nearly all actives have a fitted effect of over 65% in size
Target sequence (P07550 whole entry, looked up): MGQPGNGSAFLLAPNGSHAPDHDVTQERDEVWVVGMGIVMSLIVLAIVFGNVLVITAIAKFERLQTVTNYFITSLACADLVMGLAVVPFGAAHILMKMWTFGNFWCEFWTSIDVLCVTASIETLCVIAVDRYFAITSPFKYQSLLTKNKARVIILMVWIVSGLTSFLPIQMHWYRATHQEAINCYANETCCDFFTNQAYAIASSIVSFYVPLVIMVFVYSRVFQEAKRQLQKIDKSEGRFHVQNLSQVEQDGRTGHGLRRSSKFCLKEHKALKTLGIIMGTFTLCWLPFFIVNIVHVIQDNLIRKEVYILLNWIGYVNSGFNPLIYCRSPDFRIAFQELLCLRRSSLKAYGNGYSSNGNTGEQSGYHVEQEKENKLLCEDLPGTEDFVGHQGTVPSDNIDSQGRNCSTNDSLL
RORg inh – qHTS for inhibitors of ROR gamma transcriptional activity | Potency, µM (series often up to 53.6 µM), most hits filed as inhibitors | Nuclear receptor ROR-gamma (Mus musculus), P51450 | AID 2551, 2010 | actives 5.4% (n = 310,000) | Drosophila S2 Gal4-RORgamma UAS-luciferase reporter, 20 h; further: nearly all actives have a fitted effect of over 60% in size
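Read-out: Photinus luciferase luminescence; inhibitors lower reporter signal. Insect Schneider cells with Gal4-ROR gamma fusion under metallothionein promoter, UAS reporter; 700 uM final copper sulfate induction, 20 hr, ambient temperature.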
NPSR antagonist – qHTS Assay for Antagonists of the Neuropeptide S Receptor: cAMP Signal Transduction; actives 1% (n = 220,000); Q6W5P4; CHO-NPSR cells, cAMP TR-FRET, antagonist mode; Potency, µM (doses to about 38.3 µM), most hits filed as inhibitors; further: nearly all actives have a fitted effect of over 50% in size
A number is an active result; i = inactive; ? = inconclusive; nt = no result shown; [ ] = dose if it differs, or a comment. Hits are enriched below; roughly 5.7% of the tested compounds scored in any of these assays. The call rests on the fitted dose curve; in most records, active means well fitted curve in the direction sought with a large enough effect; inconclusive means small, poorly fitted or top-dose-only effect, or another doubt; inactive means no such curve, though single readings can be large; an effect the other way counts as inactive or inconclusive.

SMILES	VP16 counter	B2AR arrestin	RORg inh	NPSR antagonist
CCc1cc(OCCCSc2nc(C)cc(=O)[nH]2)ccc1Cl	8.9µM	i	?	i
CCOC(=O)c1cc(-c2ccccc2)sc1NC(=O)c1cc(OC)c(OC)c(OC)c1	i	i	i[10 µM]	i
Cc1cc(NC(=O)CCCN2C(=O)/C(=C/c3cccs3)SC2=S)no1	?	i	i[10 µM]	i
CCS(=O)(=O)c1ccc(O)c(NC(=O)Nc2ccc(C(C)(C)C)cc2)c1	i	i	i	i
CCOC(=O)c1cc2c(C)n(-c3ccc(C)cc3)c(C)c2ccc1=O	10µM	i	i	?
Cn1c(=O)c(CCc2ccccc2)nc2cnc(OCc3ccccc3)nc21	i	nt	i	nt
COc1cc(SC)ccc1C(=O)Nc1ccccn1	10µM	i	8.9µM	i
C(=N\N=C\c1cccs1)/c1cccs1	i	i	i	i
O=C(CCCN1C(=O)/C(=C\c2ccccc2)SC1=S)Nc1cccc(C(=O)O)c1	i	i	i	nt
COc1ccc(NC(=O)Cn2c(=O)n(-c3ccc(CC(=O)NCc4ccco4)cc3)c(=O)c3ccccc32)cc1	i	i	i	i
COc1cccc(C(=O)Nc2ccccc2F)c1	i	i	i	i
O=C(Nc1nccs1)C1CC2CCC1C2 (centres undefined)	i	i	7.94µM	i
O=c1cc(N2CCCCC2)c(-c2ccccc2)nn1Cc1c(Cl)cccc1Cl	i	i	i	10µM
CC(Oc1cccc(Cl)c1)C(=O)Nc1ccncc1 (centres undefined)	13µM	i	?	i
Oc1c(Cl)cc(Cl)cc1/C=C/c1ccc2cccc(O)c2n1	7.1µM	i	2.5µM	i
CC(C)(C)OC(=O)NCC12C=CC(O1)C1C(=O)N(Cc3ccccc3)C(=O)C12 (centres undefined)	?	i	?	i
COc1cccc(CCc2nnc(CCC(=O)NCCC3CCCCO3)o2)c1 (centres undefined)	i	i	i	nt
CC1=CN(S(=O)(=O)c2ccc(C)cc2)C[C@@H]2c3ccccc3N(S(=O)(=O)c3ccc(C)cc3)[C@H]12	nt	i	nt	nt
COCCCNC(=S)NCCNc1nc2cc(C)cc(C)c2cc1C#N	?	i	8.9µM	i
CCOC(=O)C1CCN(S(=O)(=O)c2ccc3c(c2)N(C(C)=O)CC(C)S3)CC1 (centres undefined)	?	i	i	nt
c1ccc(-c2nc3c(ccc4ccccc43)[nH]2)nc1	1µM	i	0.35µM	?
CCOc1cc(NC(=S)NCc2ccco2)c(OCC)cc1NC(=O)C1CC1	?	i	11.2µM	i
O=S(=O)(c1ccc(N2CCCC2)cc1)C(F)(F)F	5.6µM	i	?	i
CCCCCCCc1ccc(C2NC(=S)NC3=C2C(=O)c2ccccc23)cc1 (centres undefined)	?	i	5.6µM	i
Cc1cc(/C=N/NC(=O)c2cccs2)c(C)n1-c1ccccc1	?	i	?	i
SMILES	VP16 counter	B2AR arrestin	RORg inh	NPSR antagonist
Cc1ccc(NC(=S)NCC23C=CC(O2)C2C(=O)N(c4ccc(C)cc4)C(=O)C23)cc1 (centres undefined)	14µM	i	?	i
COc1ccc(CCNC(=O)CSc2cccc3cccnc23)cc1OC	i	i	1µM	i
Cc1nc2cc(NC(=O)c3ccc(Br)s3)ccc2s1	?	i	5.01µM	nt
Cc1cc(=O)[nH]c2c(C)cc(S(=O)(=O)N3CCCCC3)cc12	i	i	5.62µM	nt
COCCn1c(=S)[nH]c2cc(C(=O)NCCc3ccccc3)ccc2c1=O	i	i	i	nt
Cc1ccc(C(C)NC(=S)NCc2ccc(F)cc2)c(C)c1 (centres undefined)	4.5µM	?	2.5µM	nt
Cc1ccccc1NC(=S)NCCc1ccccc1	i	i	i	i
COCCn1c(=O)cnc2cnc(N3CCN(C)CC3)nc21	i	nt	?	nt
CC(=O)N(CC(O)CN(C(C)=O)c1c(I)c(C(=O)NC[C@@H](O)CO)c(I)c(C(=O)NC[C@@H](O)CO)c1I)c1c(I)c(C(=O)NC[C@@H](O)CO)c(I)c(C(=O)NC[C@@H](O)CO)c1I	i	nt	i[2.98 µM]	nt
Cc1ccc(SCCNC(=O)C(CO)(CO)CO)cc1	i	i	i	i
Cc1sc2cc3c(c(C(=O)c4ccccc4)[n+]2c1C)-c1cccc2cccc-3c12	11.2µM	i	?	?
COc1ccccc1NC(=S)NCc1ccc2c(c1)OCO2	?	i	17.8µM	i
COc1ccc(CNC(=O)c2cccc(NC(=O)CC3SC(N4CCCCC4)=NC3=O)c2)cc1 (centres undefined)	nt	i	nt	nt
Cc1cc2c(c(C)c1Cl)C(c1ccc3c(c1)OCO3)CC(O)(c1ccccc1)O2 (centres undefined)	?	nt	i	nt
C=C(C)Cn1c(=O)c2c(nc3n2CCCN3CCc2ccccc2)n(C)c1=O	i	i	i	nt
CC(=O)Nc1ccc(-n2cc(-c3ccccc3)[nH]c2=S)cc1	i	i	?	i
C/C(CC(=O)Nc1cc(C)ccn1)=N\NC(=O)c1cccc(C)c1O	5µM	i	11µM	nt
COc1ccc([N+](=O)[O-])cc1N	i	nt	i	nt
CC(C)c1ccc(OCc2ccc(C(=O)O)o2)cc1	?	i	2.82µM	i
Cc1cc(C(=O)NNC(=O)C(C)(C)Oc2ccc(Cl)cc2)c(C)o1	nt	i	nt	nt
C[C@@H](C(=O)NCc1ccc(S(C)(=O)=O)cc1)[C@H]1C[C@]1(C)[C@H](NC(=O)OCc1ccccc1)c1ccccc1	i	i	8.9µM	i
CCCCn1c(-c2csc(CC)c2)n[nH]c1=S	?	i	0.79µM	i
Cc1cccc(N2CCN(C(=S)Nc3ccc4nc5n(c(=O)c4c3)CCCCC5)CC2)c1C	i	i	i	i
CN(CC(=O)Nc1ccccc1Sc1ccccc1)Cc1nc2ccccc2c(=O)[nH]1	3.5µM	i	0.45µM	i
Cc1nn2c(N3CCN(C)CC3)c3c(nc2c1-c1ccccc1)CCCC3	i	i	i	?
O=S(=O)(Nc1cc(Sc2ncn[nH]2)c(O)c2ccccc12)c1ccccc1	7.1µM	i	7.9µM	i
O=C(CNc1ccc(F)cc1)N/N=C/c1c(O)ccc2ccccc12	2.8µM	i	1.3µM	nt
O=c1[nH]c(-c2ccccn2)nc2ccccc12	7.1µM	i	4µM	i
Cc1ccc(CNC(=O)CS(=O)Cc2nc(-c3ccccc3C)oc2C)cc1 (centres undefined)	i	i	11.2µM	i
